Test results: PubChem BioAssay AID2702 (National Center for Advancing Translational Sciences (NCATS), 2010)
Activity calls are given as the source filed them.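 The calls were made as follows: active = compounds blocking 15-hLO-2 with IC50 at or below the top tested dose, none here; inactive = the rest.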

Each compound was assayed against Polyunsaturated fatty acid lipoxygenase ALOX15B (Homo sapiens) (UniProt O15296) (assay: Cuvette-Based Assay fo Inhibitors of 15-hLO-2 (15-human lipoxygenase 2)). Settings: purified 15hLO-2, arachidonic acid, UV 234 nm cuvette.
Sequence of Polyunsaturated fatty acid lipoxygenase ALOX15B (Homo sapiens) (O15296 whole entry, looked up): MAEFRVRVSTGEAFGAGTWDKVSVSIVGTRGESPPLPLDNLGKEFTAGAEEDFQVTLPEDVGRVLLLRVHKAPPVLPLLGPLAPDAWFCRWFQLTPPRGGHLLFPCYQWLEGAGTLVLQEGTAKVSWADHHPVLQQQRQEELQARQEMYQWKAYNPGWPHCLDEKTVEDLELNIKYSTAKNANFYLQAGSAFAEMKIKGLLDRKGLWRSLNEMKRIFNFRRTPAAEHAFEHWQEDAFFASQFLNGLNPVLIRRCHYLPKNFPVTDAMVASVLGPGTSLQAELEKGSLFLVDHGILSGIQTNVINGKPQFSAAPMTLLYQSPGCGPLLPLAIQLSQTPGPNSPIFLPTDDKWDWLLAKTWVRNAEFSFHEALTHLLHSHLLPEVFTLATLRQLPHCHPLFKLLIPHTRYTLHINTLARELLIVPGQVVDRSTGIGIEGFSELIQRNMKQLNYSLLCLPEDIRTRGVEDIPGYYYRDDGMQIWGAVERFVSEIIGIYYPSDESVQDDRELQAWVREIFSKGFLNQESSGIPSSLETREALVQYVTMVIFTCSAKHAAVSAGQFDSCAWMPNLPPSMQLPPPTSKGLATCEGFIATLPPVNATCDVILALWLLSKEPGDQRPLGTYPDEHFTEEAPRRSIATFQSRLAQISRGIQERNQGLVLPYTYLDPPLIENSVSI
Procedure: Human lipoxygenase 15hLO-2 is a member of the closely related lipoxygenase family of enzymes which catalyze the site-specific oxidation of arachidonic acid to various hormone precursor molecules and as such is a candidate for drug development in a variety of disease areas, such as cancer and inflammation. Inhibition of 15hLO-2 activity was screened by utilizing arachidonic acid as a substrate. The extent of hydroperoxide product formation was measured by a secondary chromogenic reaction in which xylenol orange (XO, Sigma-Aldrich, cat. number 39,818-7) reacts with the ferric ions produced from the reaction between the hydroperoxide and ferrous ions. The Fe(III)-XO complex is characterized with red-shifted absorbance at 560 nm. A purified preparation of human 15hLO-2 was supplied by Professor Ted Holman, University of California, Santa Cruz. This assay is includes some confirmation and follow-up compounds for related primary screening assay AID 881. Assay Provider: Holman, T.R., University of California, Santa Cruz Screening Center PI: Austin, Christopher P. Screening Center: NIH Chemical Genomics Center
For control experiments, 2 mL of substrate buffer (7 uM arachidonic acid / 25 mM HEPES / 0.01% (v/v) Triton X-100, pH 7.5) was aliquoted in a cuvette with a magnetic stir bar. After equilibrium was ensured, an aliquot of inhibitor solvent was added (DMSO or MeOH), and equilibrium was once again assured. The reaction was started by adding enzyme to the cuvette and the reaction was followed until completed. The inhibition experiments were performed as above, except the actual inhibitory compound was added instead of vehicle. To achieve an IC50, typically 5 concentrations of the inhibitor were studied. If the inhibitor concentration was constant, then five different reaction volumes were used. Step \ Parameter \ Value \ Description 1; UV-Vis; 234 nm; Equilibration 2; Reagent; 2 mL; Substrate buffer 3; UV-Vis; 234 nm; Equilibration 4; Reagent; varies; Compound 5; UV-Vis; 234 nm; Equilibration 6; Reagent; 50-200 nM; Enzyme 15hLO-2 7; UV-Vis; 234 nm; Enzymatic reaction Step \ Notes 1. Blank cuvette to air. 2. 7 uM AA, 25 mM HEPES, 0.01% Triton X-100, pH 7.5. 3. No change in absorbance ensured. 4. Compound vehicle or compound in various concentrations depending on potency. 5. No change in absorbance ensured. 6. Enzyme concentration to achieve reaction rate between 0.02 and 0.04 AU/s. 7. Enzymatic reaction visualized until completion.

Compound | outcome
O=C(OCC#CCSc1nnc(-c2cccc3ccccc23)o1)c1cc2ccccc2o1 | inactive
O=C1c2ccccc2NC(c2ccc(-c3cccc(Cl)c3)o2)N1O (configuration not stated) | inactive
COc1cccc(CNc2ccc(N3CCCCC3)cc2)c1OC | inactive
O=C(OCC#CCSc1nnc(-c2cccc3ccccc23)o1)c1cccs1 | inactive
CC(=O)N1CCN(c2ccc(NCc3ccc4c(c3)OCO4)cc2)CC1 | inactive
CC(C)Nc1oc(-c2cccc3ccccc23)nc1C#N | inactive
O=C(OCC#CCSc1nnc(-c2cccc3ccccc23)o1)c1ccc(F)cc1 | inactive
